Measurements published in PubChem BioAssay.
“And” between values parts separate entries of the source, which are not always exact repeats. Identical values can stand only once. Results filed as inconclusive are left out. The source made the active and inactive calls. Unless noted, cut-off not given; nearly all actives show AC50 up to about 26 µM.

What was measured:
[1] = viability loss in pontine glioma line – cell-based, SU-DIPG-XVII, MIPE5.0, CellTiter-Glo, qHTS, dose response (AID 1347060); conditions: CellTiter-Glo ATP luminescence;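 on AC50: cells exposed to compound for 48 hours before viability readout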
[2] = viability loss in pontine glioma line – cell-based, SU-DIPG-XIII, MIPE4.0, CellTiter-Glo, qHTS, dose response (AID 1347061; cut-off not given, nearly all actives have AC50 up to about 37 µM;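 further: cells exposed to compound for 48 hours before readout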); conditions: CellTiter-Glo ATP luminescence
[3] = viability loss in pontine glioma line – cell-based, JHH-DIPG-1, MIPE4.0, CellTiter-Glo, qHTS, dose response (AID 1347062; cut-off not given, nearly all actives have AC50 up to about 27 µM;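 on AC50: cells exposed to compound for two days before readout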); conditions: JHH-DIPG-1 viability, CellTiter-Glo ATP luminescence
[4] = viability loss in pontine glioma line – cell-based, SU-DIPG-IV, MIPE4.0, CellTiter-Glo, qHTS, dose response (AID 1347063; cut-off not given, nearly all actives have AC50 up to about 30 µM;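 further: compound exposure lasted 48 hours before the viability readout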); conditions: CellTiter-Glo ATP luminescence
[5] = viability loss in pontine glioma line – cell-based, SU-DIPG-XIII, MIPE5.0, CellTiter-Glo, qHTS, dose response (AID 1347064; cut-off not given, nearly all actives have AC50 up to about 23 µM;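 on AC50: cells exposed to compound for 48 hours before the viability read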); conditions: CellTiter-Glo ATP luminescence
[6] = viability loss in pontine glioma line – cell-based, SU-DIPG-XXV, MIPE5.0, CellTiter-Glo, qHTS, dose response (AID 1347065); conditions: CellTiter-Glo ATP luminescence;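 further: cells exposed to compound for 48 hours before ATP readout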
[7] = JHH-DIPG-1 glioma cell viability, MIPE5.0 library, CellTiter-Glo luminescence, qHTS (AID 1347067); conditions: JHH-DIPG-1 glioma viability, CellTiter-Glo ATP luminescence;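 further: cells exposed to compound for 48 hours before readout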
[8] = compounds altering HSF1 focus formation in cells – imaging, Selleck Cancer Library (AID 1347162; in the data active means plate-normalised HSF1 focus index below about 0.46); conditions: human cells, HSF1 nuclear foci imaging, at 10 µM; SSMD: measured here: HSF1 foci SSMD mean; cell count: measured here: cell number; plate-normalised HSF1 focus index: stronger effect = lower value
[9] = growth inhibition of DIPG cells – cell-based, MIPE5.0 library, qHTS (AID 1347068; cut-off not given, nearly all actives have IC50 up to about 30 µM;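 on IC50: cells exposed to compound for 48 hours before viability readout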); conditions: SU-DIPG-XXV viability
[10] = viability loss with induced miR-34 in A549 – imaging, A549 dox-inducible miR-34, nuclei and caspase counts, primary screen (AID 1347080;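 active means compounds whose cell count with miR-34 switched on is under 0.7 times the count with it off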); conditions: A549 miR-34 inducible, Hoechst nuclei count, 48 h
[11] = MELAS cybrid and Rieske KO viability enhancers – cell-based, MELAS cybrids, Rieske KO mouse fibroblasts, CellTiter-Glo, primary screen (AID 1508586;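 active means mean z-score across replicates of 1.96 or higher in either the MELAS or the Rieske mutant cell line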;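 further: z relative to plate mean and SD of compound and empty wells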); conditions: low glucose
[12] = growth inhibition, single agent or in combination, cell-based, chromothripsis tumors, cisplatin or BGB combos (AID 1671449; in the data active means inhibition above about 80%;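 further: cells exposed for 96 hours; 0% = vehicle DMSO and 100% = killing by high DMSO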); conditions: LFS_MB_P medulloblastoma cells
[13] = growth inhibition, single agent and combos, cell-based, chromothripsis tumors, cisplatin or BGB combos (AID 1671450; in the data active means inhibition above about 80%;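 further: cells exposed to compound for four days; 0% = vehicle DMSO and 100% = cell killing by high DMSO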); conditions: HDN33 neuroblastoma cells, stronger effect = higher value
[14] = growth inhibition, single agents and combos, ICB984, cell-based, cisplatin or BGB combos, synergistic combos for chromothripsis tumors (AID 1671451; call rule not given here;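 further: cells exposed for 96 hours before readout; 0% = vehicle DMSO and 100% = killing by high DMSO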); conditions: ICB984 medulloblastoma cells, drug combinations, stronger effect = higher value
[15] = growth inhibition, single agents and combos, HTB85, cell-based, BGB or cisplatin IC20 combos, synergistic combos for chromothripsis tumors (AID 1671453; in the data active means inhibition above about 80%;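 further: cells exposed for 96 hours before readout; 0% = vehicle DMSO and 100% = high DMSO killing control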); conditions: HTB85 osteosarcoma cells, drug combinations, stronger effect = higher value
[16] = growth inhibition, MDA-MB-436, cell-based, BGB or cisplatin combos, synergistic combos for chromothripsis tumors (AID 1671458; call rule not given here;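 further: cells exposed for 96 hours; 0% = vehicle DMSO and 100% = killing by high DMSO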); conditions: MDA-MB-436 breast carcinoma growth inhibition, drug combinations, stronger effect = higher value
[17] = BT084 cell growth, single and combined drugs, ICGC_MB145, cisplatin and BGB IC40 combos (AID 1671461; in the data active means inhibition above about 80%;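 further: cells exposed to drugs for 96 hours; 0% = vehicle DMSO and 100% = high DMSO full killing control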); conditions: BT084 medulloblastoma cells, drug combinations, stronger effect = higher value
[18] = RCMB18 cell growth, single agent and combined, cisplatin and BGB IC40 combos (AID 1671462; in the data active means inhibition above about 80%;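 further: cells exposed to compound for four days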); conditions: RCMB18 medulloblastoma cells, stronger effect = higher value
[19] = stronger effect = lower value, cell number ratio, induced over uninduced
[20] = measured here: relative caspase fold change +Dox/-Dox
[21] = measured here: total cells with miR-34 induction, stronger effect = lower value
[22] = measured here: total cells without miR-34 induction
[23] = MELAS cybrid survival, CellTiter-Glo 48 h, stronger effect = higher value
[24] = Rieske KO mouse fibroblast survival, CellTiter-Glo 72 h

## Cn1c(=O)n(-c2ccc(C(C)(C)C#N)cc2)c2c3cc(-c4cnc5ccccc5c4)ccc3ncc21
[1]
  AC50: 481 nM (active)
[2]
  AC50: 2640 nM (active)
[3]
  AC50: 4180 nM (active)
[4]
  AC50: 23.5 nM (active)
[5]
  AC50: 855 nM (active)
[6]
  AC50: 135 nM (active)
[7]
  AC50: 855 nM (active)
[8]
  SSMD: -0.518
  cell count: 7130
  plate-normalised HSF1 focus index: 0.984 (inactive)

## NC(=O)c1cnc(-c2ccc(C3(N)CCC3)cc2)c(-c2ccccc2)c1
[1]
  outcome: inactive
[2]
  outcome: inactive
[3]
  outcome: inactive
[4]
  outcome: inactive
[5]
  outcome: inactive
[9]
  outcome: inactive

## CNC(=O)c1ccccc1Nc1nc(Nc2ccc(N3CCOCC3)cc2OC)ncc1Cl
[1]
  AC50: 590 nM (active)
[2]
  AC50: 5900 nM (active)
[3]
  AC50: 1480 nM (active)
[4]
  AC50: 2960 nM (active)
[5]
  AC50: 235 nM (active)
[6]
  AC50: 186 nM (active)
[7]
  AC50: 661 nM (active)
[9]
  IC50: 1050 nM (active)
[10]; [19]
  fold change: 0.899 (inactive)
[10]; [20]
  fold change: 0.999
[10]; [21]
  cell count: 1560
[10]; [22]
  cell count: 1730
[11]; [23]
  z-score: 0.492 (inactive)
[11]; [24]
  z-score: -1.89

## O=C(CCCCCCNC(=O)c1cnc(N(c2ccccc2)c2ccccc2)nc1)NO
[1]
  AC50: 7420 nM (active)
[2]
  AC50: 23500 nM (active)
[3]
  AC50: 7430 nM (active)
[4]
  AC50: 5900 nM (active)
[5]
  AC50: 4170 nM (active)
[6]
  AC50: 7420 nM (active)
[7]
  AC50: 8330 nM (active)
[10]; [19]
  fold change: 0.909 (inactive)
[10]; [20]
  fold change: 0.469
[10]; [21]
  cell count: 4500
[10]; [22]
  cell count: 4950
[11]; [23]
  z-score: -0.658 (inactive)
[11]; [24]
  z-score: 0.218
[12]; at 0.5 µM, stronger effect = higher value
  inhibition: -14.5% (inactive) and -5.58% (inactive)
[12]; measured here: combination with BGB IC20, at 0.005 µM
  inhibition: -18.6% and -24.1%
[12]; measured here: combination with BGB IC40, at 0.005 µM
  inhibition: -32.2% and -65.4%
[12]; measured here: combination with BGB IC40, at 0.05 µM
  inhibition: -41.9% and -39.4%
[12]; measured here: combination with cisplatin, at 0.5 µM, stronger effect = higher value
  inhibition: -7.65% and 15.8%
[12]; measured here: combination with cisplatin, at 5 µM, stronger effect = higher value
  inhibition: 98.3% and 80%
[13]; BGB combo, at 5 µM
  inhibition: 42.2% and -4.91%
[13]; at 0.5 µM
  inhibition: -11.3% (inactive) and -31.5% (inactive)
[13]; cisplatin combo, at 5 µM
  inhibition: 48.9% and 1.35%
[13]; measured here: with BGB IC20 combination, at 0.5 µM
  inhibition: -15.6% and -44.2%
[13]; measured here: with cisplatin IC20 combination, at 0.5 µM
  inhibition: -0.181% and -16.9%
[13]; single agent, at 5 µM
  inhibition: 58.6% and 19.5%
[14]; BGB IC20 combo, at 0.005 µM
  inhibition: -1.95% and -4.3%
[14]; BGB IC40 combo, at 0.005 µM
  inhibition: -29.2% and -32%
[14]; BGB IC40 combo, at 0.05 µM
  inhibition: 25.2% and 28%
[14]; at 0.5 µM
  inhibition: -12.7% (inactive) and -20.3% (inactive)
[14]; cisplatin combo, at 0.05 µM
  inhibition: 22.5% and 24.5%
[14]; cisplatin combo, at 0.5 µM
  inhibition: -4.11% and -25.4%
[14]; cisplatin combo, at 5 µM
  inhibition: -33% and -20%
[14]; measured here: 5 uM single agent, at 5 µM
  inhibition: -20.1% and -35.8%
[15]; at 0.5 µM
  inhibition: -4.93% (inactive) and -17.7% (inactive)
[15]; measured here: with BGB IC20, at 0.5 µM
  inhibition: -15.5% and -21.9%
[15]; measured here: with BGB IC20, at 5 µM
  inhibition: 46.8% and 4.12%
[15]; measured here: with cisplatin IC20, at 0.5 µM
  inhibition: 14.2% and -10.7%
[15]; measured here: with cisplatin IC20, at 5 µM
  inhibition: 38.8% and 48.3%
[15]; single agent, at 5 µM
  inhibition: 42.9% and 23.4%
[16]; at 0.5 µM
  inhibition: -21.3% (inactive) and -18.7% (inactive)
[16]; measured here: BGB combination, at 0.5 µM
  inhibition: -26.1% and -14.4%
[16]; measured here: BGB combination, at 5 µM
  inhibition: 12.3% and 1.72%
[16]; measured here: cisplatin combination, at 0.5 µM
  inhibition: -29.8% and -32%
[16]; measured here: cisplatin combination, at 5 µM
  inhibition: 9.34% and 4.42%
[17]; at 0.5 µM
  inhibition: 0.96% (inactive) and 10.8% (inactive)
[17]; cisplatin combination, at 0.5 µM
  inhibition: -4.86% and 4.91%
[17]; cisplatin combination, at 5 µM
  inhibition: 90.9% and 41.3%
[17]; measured here: BGB IC40 combination 0.05 uM, at 0.05 µM
  inhibition: -52.6% and -17.2%
[17]; single agent, at 5 µM
  inhibition: 58% and 51.4%
[18]; at 0.5 µM
  inhibition: -4.02% (inactive) and 5.89% (inactive)
[18]; cisplatin combo, at 5 µM
  inhibition: 58% and 24.2%
[18]; measured here: BGB IC40 combination, at 0.05 µM
  inhibition: -5.21% and -9.76%
[18]; measured here: combination with cisplatin, at 0.5 µM
  inhibition: 7.09% and 6.01%
[18]; single agent, at 5 µM
  inhibition: 36.2% and 26.2%
